According to the supplement of paper PMC9948646:

test system: gramicidin D channels in DC22:1PC lipid vesicles (bilayer-modifying potency); test: initial Tl+ fluorescence quench rate relative to no-drug control (NormRate, gramicidin monomer-dimer shift) (ratio (fold of control)); higher = stronger bilayer-modifying effect (equilibrium shifted toward conducting dimers), active = 1.5 or more; conditions: 10 µM; lipid concentration 50 µM; temperature: 25 °C
Procedure: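 Stopped-flow fluorescence quench assay: ANTS-loaded DC22:1PC large unilamellar vesicles doped with gramicidin D (1:2000), 50 µM lipid, equilibrated 10 min with 10 µM drug (0.1% DMSO), mixed with Tl+ quench buffer at 25°C. Initial quench rate (Tl+ influx) was fitted with a modified stretched exponential and normalised to the no-drug control rate (NormRate); duplicates from two independent LUV preparations (triplicates for 7 drugs).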

Row | SMILES | initial Tl+ fluorescence quench rate
1 | C[C@@H]1[C@H](O)[C@@H](C)/C=C/C=C/C=C/C=C/C=C/C=C/C=C/[C@H](O[C@@H]2O[C@H](C)[C@@H](O)[C@H](N)[C@@H]2O)C[C@@H]2O[C@](O)(C[C@@H](O)C[C@@H](O)[C@H](O)CC[C@@H](O)C[C@@H](O)CC(=O)O[C@H]1C)C[C@H](O)[C@H]2C(=O)O | 1.03 (inactive)
2 | COc1cc(Br)cc2cc(C(=O)Nc3cccc(C(F)(F)F)c3)c(=O)oc12 | 1.05 (inactive)
3 | O=C(Nc1ccc(N2CCNCC2)cc1)c1ccn2ncc(-c3cccc(Cl)c3)c2n1 | 2.57 (active)
4 | Cc1nn(C(=O)Nc2cccc(C(F)(F)F)c2)c(C)c1Sc1ncccn1 | 2 (active)
5 | CCc1nc2ccc(Cl)cn2c1C(=O)NCc1ccc(N2CCC(c3ccc(OC(F)(F)F)cc3)CC2)cc1 | 1.09 (inactive)
6 | O=C(Nc1c(O)cccc1-c1nc2c(C(=O)O)cccc2o1)c1cc(-c2ccccc2)on1 | 1.35 (inactive)
7 | Cc1ccc(S(=O)(=O)N2CCN(C(=O)c3cc(-c4ccccc4)[nH]n3)CC2)cc1 | 1.38 (inactive)
8 | Cc1nn(C)cc1[C@H](C)Nc1nncc(-c2ccc(C(F)(F)F)cc2)n1 | 1.93 (active)
9 | COc1cccc(-c2cc3c(Nc4cccnc4)nccc3[nH]2)c1 | 1.5 (inactive)
10 | COc1cccc(NC(=O)c2c(NC(=O)c3cccnc3)sc3c2CCC3)c1 | 1.55 (active)
11 | Cc1ccc(-c2cc(C(=O)Nc3cccnc3)c3cc(Br)ccc3n2)cc1 | 2.5 (active)
12 | c1ccc(-c2cc(N3CCCCC3)c3ccccc3n2)nc1 | 1.08 (inactive)
13 | CCCCc1ccc(NC(=O)Nc2ccc(O[C@H]3CCCC[C@@H]3N(C)c3ccccc3)c(F)c2)cc1 | 1.35 (inactive)
14 | CCc1ccc(S(=O)(=O)Nc2cc(CN3CCN(CCC(C)C)CC3)ccc2C)cc1 | 1.29 (inactive)
15 | O=[N+]([O-])c1cn2c(n1)OC[C@@H](OCc1ccc(OC(F)(F)F)cc1)C2 | 1.38 (inactive)
16 | O[C@@H](c1cc(C(F)(F)F)nc2c(C(F)(F)F)cccc12)[C@H]1CCCCN1 | 2.24 (active)
17 | Cc1nc(-c2ccccn2)nc(NCCc2ccc(S(C)(=O)=O)cc2)c1Cl | 1.13 (inactive)
18 | CN(C)CCNC(=O)N1CCCN(c2ncnc3cc(-c4ccccc4)sc23)CC1 | 1.11 (inactive)
19 | CC(=O)NC[C@@H]1CN(c2ccc(N3CCOCC3)c(F)c2)C(=O)O1 | 1.08 (inactive)
20 | Oc1c(I)cc(I)c2cccnc12 | 1.47 (inactive)
21 | O=C1[C@@H](Oc2ccccc2)[C@@H](c2ccc(Cl)cc2)N1CCn1cnc2c(NCc3ccccc3)ncnc21 | 2.02 (active)
22 | C[C@H](c1ccc2c(c1)CCCC2)N(C)c1ncc2c(N)nc(N)nc2n1 | 2.15 (active)
23 | CS(=O)(=O)Cc1nc2ccccc2oc1=O | 1.08 (inactive)
